Measurements reported in the supplement of paper PMC4894684.
Structures can show the parent of a compound that is named as a salt. ± gives the standard deviation of the averaged measurements. About 15 (2%) of roughly 1,000 compounds showed an effect of 50% or more. The sample holds strong results, similar compounds and a random draw of the others, so the mix is not that of the screen.

These molecules were tested on HFF (assay: uninfected host cell viability relative to vehicle control; higher = less host cell toxicity). Details: 5 µM; 72 h; oxygen 21 %.
In the case of `C[C@H]1CCC/C=C/[C@@H]2C[C@H](O)C[C@H]2[C@H](O)/C=C/C(=O)O1` [Brefeldin A], the “uninfected host cell viability” value is reported as 45.4 ± 4%. For `CC(C)C[C@@H](N)C1(c2ccc(Cl)cc2)CCC1`, the “uninfected host cell viability” value was 91.72 ± 0.29%. In the case of `c1ccc(CC(c2ccccc2)N2CCCCC2)cc1` (racemic) [(±)-1-(1,2-Diphenylethyl)piperidine maleate], the “uninfected host cell viability” value is reported as 89.8 ± 6.6%. In the case of `c1ccc2c(c1)[I+]c1ccccc1-2` [Diphenyleneiodonium chloride], the “uninfected host cell viability” value is reported as 30.8 ± 3.4%. In the case of `C[C@@H](N)Cc1cnc[nH]1` [(R)-(-)- α-Methylhistamine dihydrobromide], the “uninfected host cell viability” value is reported as 89.841 ± 0.031%. `N#Cc1ccc(N2CCN(C(=O)COc3ccc4[nH]cc(CCN)c4c3)CC2)cc1` [Donitriptan hydrochloride] was tested, and the “uninfected host cell viability” value was 98.31 ± 0.13%. In the case of `C[C@@]12C(=O)OC(=O)[C@]1(C)[C@H]1CC[C@@H]2O1` [Cantharidin], the “uninfected host cell viability” value is reported as 19.7 ± 1.6%. `NCCc1c[nH]c2ccc(C(N)=O)cc12` [5-Carboxamidotryptamine maleate] was tested, and the “uninfected host cell viability” value was 91.33 ± 0.078%. With `N[C@H](C(=O)O)c1cc(O)no1` [Ibotenic acid] the “uninfected host cell viability” value was 85 ± 3.7%. `CCOC(=O)c1ncc2[nH]c3ccc(OCc4ccccc4)cc3c2c1COC` was tested, and the “uninfected host cell viability” value was 103 ± 4.4%. For `CC(=O)[C@H]1CC[C@H]2[C@@H]3CC[C@H]4C[C@](C)(O)CC[C@]4(C)[C@H]3CC[C@]12C` [Ganaxolone], the “uninfected host cell viability” value was 95 ± 1.5%. With `CC(C)NCC(O)c1ccc(N)c(C#N)c1` (stereo not given) [Cimaterol] the “uninfected host cell viability” value was 84.5 ± 2.1%. For `Cc1[nH]c2ccc(Cl)cc2c1C1=CCNCC1`, the “uninfected host cell viability” value was 75.1 ± 2%. For `NC1(c2ccccc2Cl)CCCCC1=O` (stereo not given) [Norketamine hydrochloride], the “uninfected host cell viability” value was 97.41 ± 0.47%. With `O[C@H]1[C@H](O)[C@@H](O)CN2CC[C@H](O)[C@H]12` [Castanospermine] the “uninfected host cell viability” value was 82.95 ± 0.65%. For `O=C1/C(=C/c2ccccc2)C[C@@]2(O)[C@H]3Cc4ccc(O)c5c4[C@@]2(CCN3CC2CC2)[C@H]1O5` [BNTX maleate], the “uninfected host cell viability” value was 22.2 ± 1.1%. `COC1(C[S@+]([O-])c2ccccc2)CCN(CCc2c[nH]c3ccc(F)cc23)CC1` was tested, and the “uninfected host cell viability” value was 80.8 ± 2.7%. For `CN1Cc2ccccc2[C@@H]2c3cccc4[nH]cc(c34)C[C@H]21`, the “uninfected host cell viability” value was 86.3 ± 3.7%. For `Oc1ccc2c3c1O[C@H]1c4[nH]c5c(c4C[C@@]4(O)[C@@H](C2)N(CC2CC2)CC[C@]314)C[C@@]1(O)[C@H]2Cc3ccc(O)c4c3[C@@]1(CCN2CC1CC1)[C@H]5O4` [nor-Binaltorphimine dihydrochloride], the “uninfected host cell viability” value was 85.23 ± 0.22%. `CCN(CC)CCO[C@H]1CC[C@@]2(C)C(=CC[C@@H]3[C@@H]2CC[C@]2(C)C(=O)CC[C@@H]32)C1` was tested, and the “uninfected host cell viability” value was 104 ± 3.5%. With `O=C1NC(=O)c2c1c1c3ccccc3n3c1c1c2c2ccccc2n1[C@H]1CC[C@@H]3O1` the “uninfected host cell viability” value was 39.2 ± 11%. `O=[N+]([O-])c1cc(O)c(O)c([N+](=O)[O-])c1` was tested, and the “uninfected host cell viability” value was 95.7 ± 4.9%. For `NC(=S)N/N=C/c1coc2ccccc2c1=O.[Cl][Cu][Cl]`, the “uninfected host cell viability” value was 98.2 ± 1.8%. In the case of `Oc1ccc2c3c1O[C@H]1c4[nH]c5ccccc5c4C[C@@]4(O)[C@@H](C2)N(CC2CC2)CC[C@]314` [Naltrindole hydrochloride], the “uninfected host cell viability” value is reported as 81.09 ± 0.49%. In the case of `O=C1NC(=O)c2c1c1c3ccccc3[nH]c1c1[nH]c3ccccc3c21` [Arcyriaflavin A], the “uninfected host cell viability” value is reported as 83.56 ± 0.33%.
